From PubChem BioAssay (NCATS)
“And” between values parts separate entries of the source, which are not always exact repeats. Identical values can stand only once. Unmarked numbers belong to inactive results. Calls follow the shape of the full dose curve.

Molecular target: Glucocorticoid receptor (Homo sapiens) (UniProt P04150)
Test: GR-EFC Redistribution (AID 451)
Conditions: CHO-K1 GR-EFC translocation, beta-gal luminescence, 2 h
Text: NIH Molecular Libraries Screening Centers Network [MLSCN]
NIH Chemical Genomics Center [NCGC]
The glucocorticoid receptor (GR) is a cytoplasmic receptor that belongs to the nuclear receptor family of ligand-dependent transcription factors. Upon glucocorticoid binding to its receptor, the glucocorticoid-GR complex translocates into the nucleus, where it binds as a dimer to specific DNA sequences (glucocorticoid response elements), enhancing or suppressing transcription of a wide variety of glucocorticoid-responsive genes. In addition to their important roles in normal physiology and metabolism, glucocorticoids are administered exogenously as treatments for a wide variety of allergic, autoimmune, and neoplastic conditions. Identification of compounds that modulate aspects of GR signalling would be useful in dissecting glucocorticoid response pathways as well as developing GR modulators with more targeted clinical effects.
Traditionally, GR modulators have been identified using receptor binding or direct transactivation assays. However, assays for glucocorticoid-dependent nuclear translocation can also be used to screen for compounds affecting GR signaling.
Immunocytochemical staining has been used to assay for GR translocation, but is not suitable for high throughout screening due to the multiple reagent addition and wash steps required. Recently, a novel cell-based GR assay in Enzyme Fragment Complementation (EFC) format was developed by DiscoveRx (Fremont, CA). The assay uses EFC of b-galactosidase (b-gal) as an indicator of GR-translocation in engineered CHO-K1 biosensor cells. The enzyme acceptor (EA) fragment of b-gal resides in the nucleus , as designed through the use of a proprietary set of sequence additions and modifications. The small peptide enzyme donor (ED) fragment of b-gal is fused directly to the C-terminus of GR, and is localized in the cytoplasm is the absence of receptor signaling. Upon binding to a GR ligand, the complex translocates to the nucleus, where intact enzyme activity is restored by complementation and b-gal activity is detected. We optimized this GR-EFC assay in homogenous 1536-well plate assay format for high throughput screening.
NCGC Assay Protocol Summary:
CHO-K1 cells stably expressing NLS-enzyme acceptor fragment (EA) of b-gal and GR-enzyme donor (ED) fragment of b-gal were maintained in F12 medium (Invitrogen, Carlsbad, CA) at 37 Celsius degrees under a humidified atmosphere containing 5% CO2 and 95% air. The medium contained 10% FBS, 2 mM L-glutamine, 50 U/ml penicillin 50 ug/ml streptomycin, and 250 ug/ml hygromycin and 500 ug/ml G418 (Invitrogen).
GR-translocation was measured beta-gal enzyme activity using the PathHunter Detection Kit containing cell membrane permeablizing reagent and beta-gal substrate (DiscoveRx, Fremont, CA). All compounds were screened as titrations from 0.6 nM to 46 uM final concentration. The assay was performed in 1536-well format as follows:
5 uL cell suspension (1,000 cells)/well
Incubation at 37 Celsius degrees for two hours
1.25 uL 1X detection buffer from the kit supplied by DiscoveRx
Incubation at room temperature for one hour
Read plate in luminescence mode in ViewLux plate reader (PerkinElmer)
Keywords: NIH Roadmap, MLSCN, MLI, MLSMR, GR-EFC, GREFC, qHTS, NCGC
Potency is read from the fitted curve at half-maximal effect.

Sequence of Glucocorticoid receptor (Homo sapiens) (P04150 whole entry, looked up): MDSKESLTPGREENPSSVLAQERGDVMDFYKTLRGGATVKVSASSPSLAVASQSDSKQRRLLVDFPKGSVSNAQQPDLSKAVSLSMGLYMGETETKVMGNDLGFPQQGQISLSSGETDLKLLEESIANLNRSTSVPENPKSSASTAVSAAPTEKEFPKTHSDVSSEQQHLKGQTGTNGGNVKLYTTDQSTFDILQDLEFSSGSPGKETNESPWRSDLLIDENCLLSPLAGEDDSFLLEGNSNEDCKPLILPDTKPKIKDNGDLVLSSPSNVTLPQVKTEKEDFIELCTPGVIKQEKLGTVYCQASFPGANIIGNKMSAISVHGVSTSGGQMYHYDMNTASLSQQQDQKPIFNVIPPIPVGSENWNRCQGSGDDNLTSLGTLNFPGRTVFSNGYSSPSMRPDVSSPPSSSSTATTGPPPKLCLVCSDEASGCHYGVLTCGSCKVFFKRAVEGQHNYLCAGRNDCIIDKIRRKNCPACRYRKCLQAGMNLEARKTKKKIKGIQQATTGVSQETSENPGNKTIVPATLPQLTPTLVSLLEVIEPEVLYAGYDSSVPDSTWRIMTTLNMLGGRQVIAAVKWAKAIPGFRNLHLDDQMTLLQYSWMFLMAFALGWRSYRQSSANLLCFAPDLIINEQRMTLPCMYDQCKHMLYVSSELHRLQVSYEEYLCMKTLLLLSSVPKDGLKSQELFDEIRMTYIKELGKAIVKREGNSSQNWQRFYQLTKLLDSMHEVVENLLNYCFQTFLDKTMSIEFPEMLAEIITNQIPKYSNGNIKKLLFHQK

| SMILES | Potency |
| --- | --- |
| COc1ccccc1CNCCCCCCNCCCCCCCCNCCCCCCNCc1ccccc1OC | > 46 µM |
| Cn1c(=O)c2[nH]c(-c3ccccc3)nc2n(C)c1=O | > 46 µM |
| CCCn1c(=O)c2[nH]c(-c3ccc(OCC(=O)NCCN)cc3)nc2n(CCC)c1=O | > 46 µM |
| CCCCN1CCC(n2c(=O)[nH]c3ccccc32)CC1 | > 46 µM |
| c1cnc2c(c1)ccc1cccnc12 | > 46 µM and > 9.22 µM |
| CCCCCCCC/C=C\CCCCCCCC(=O)NCCO | > 46 µM |
| NCCCCCCCCCCN | > 46 µM |
| COC(=O)c1c(C)[nH]c(C)c1C(=O)c1ccccc1Cc1ccccc1 | > 46 µM |
| N[C@@H](CC(=O)O)C(=O)O | > 46 µM |
| NC[C@@H]1O[C@H](C23CC4CC(CC(C4)C2)C3)Cc2c1ccc(O)c2O | > 46 µM |
| N#C/C(=C\c1ccc(O)c(O)c1)C(=O)c1ccc(O)c(O)c1 | > 46 µM |
| Clc1ccc(N2CCN(Cc3c[nH]c4ncccc34)CC2)cc1 | > 46 µM |
| O=C1NC(O)=NC1(c1ccccc1)c1ccccc1 | > 46 µM |
| CN(C)c1nc(N)c(C(=O)N=C(N)N)nc1Cl | > 46 µM |
| CN1[C@@H]2CC[C@H]1CC(OC(c1ccccc1)c1ccccc1)C2 (stereo not given in full) | > 46 µM and > 9.22 µM |
| N=C(N)SCCc1ccc(CCSC(=N)N)cc1 | > 46 µM |
| N[C@H](CCCP(=O)(O)O)C(=O)O | > 46 µM |
| CCCSc1ccc2nc(NC(=O)OC)[nH]c2c1 | > 20.6 µM |
| N#C/C(=C\c1ccc(O)c(O)c1)C(=O)NCCCc1ccccc1 | > 46 µM |
| CN(C)c1ccc(C(=C2C=CC(=[N+](C)C)C=C2)c2ccccc2)cc1 | > 9.22 µM |

| SMILES | Potency |
| --- | --- |
| COc1ccccc1N1CCN(CCN(C(=O)c2ccc(I)cc2)c2ccccn2)CC1 | > 46 µM |
| CN1CCc2cc(NC(=O)Nc3cccnc3)ccc21 | > 46 µM |
| NCCNC(=O)c1ncsc1-c1cccc(F)c1 | > 46 µM |
| O=C1C(SCCO)=C(SCCO)C(=O)c2ccccc21 | > 46 µM |
| O=C(O)CC[C@@H](C(=O)O)N1C(=O)c2ccccc2C1=O | > 46 µM and > 9.22 µM |
| Cc1nc2sccn2c(=O)c1CCN1CCC(=C(c2ccccc2)c2ccc(F)cc2)CC1 | > 46 µM |
| O=c1[nH]c2ccccc2n1CCCN1CCN(C(c2ccccc2)c2ccccc2)CC1 | > 46 µM |
| O=C(Nc1cccc(C(=O)Nc2ccc(S(=O)(=O)O)c3cc(S(=O)(=O)O)cc(S(=O)(=O)O)c23)c1)Nc1cccc(C(=O)Nc2ccc(S(=O)(=O)O)c3cc(S(=O)(=O)O)cc(S(=O)(=O)O)c23)c1 | > 46 µM |
| O=c1[nH]c2cc([N+](=O)[O-])c([N+](=O)[O-])cc2[nH]c1=O | > 46 µM |
| C[C@@H](CN1CCC(Cc2ccccc2)CC1)[C@@H](O)c1ccc(O)cc1 | > 46 µM |
| COc1cc2c(CCNC(C)=O)c[nH]c2cc1Cl | > 46 µM |
| NCCCCC(=O)O | > 46 µM |
| O=C(O)c1cc(=O)c2ccccc2[nH]1 | > 46 µM |
| NCCSSCCN | > 46 µM and > 9.22 µM |
| Nc1cc(-c2ccncc2)c[nH]c1=O | > 20.6 µM |
| O=C(O)c1cc([N+](=O)[O-])ccc1NCCCc1ccccc1 | > 46 µM |
| Cc1ccc(O)c(N=Nc2ccccc2)n1 | > 46 µM |
| NC(=O)C(=O)O | > 46 µM |
| Clc1ccccc1-c1nc(-c2ccncc2)no1 | > 9.22 µM |
| Fc1ccc(C(OCCCc2cnc[nH]2)c2ccc(F)cc2)cc1 | > 46 µM |
